Data reported in publication PMC12751014, “Non-Catalytic Inhibitors of the p38/MK2 Interface: Repurposing Approved Drugs to Target Neuroinflammation in Alzheimer’s Disease” (Journal of Medicinal Chemistry, 2025).
Among all 1,900 compounds or so, about 50 (3%) showed an effect of 50% or more. For the sample, strong results were picked, then their nearest neighbours and some compounds at random. *1 amine or outer side, *2 acyl side, *3 side chain or, on linkers, in order; H or OH if unused. Where a SMILES comes first, the peptide text is derived from it. Bridges are numbered along the chain shown (N, C = ends). [ ]: non-standard residue; d: D form. The star is where a group is joined. ξ: configuration not given here. pTerphenylCO(4''-OnC5H11) = CCCCCOc1ccc(-c2ccc(-c3ccc(C(=O)*)cc3)cc2)cc1; ξOrn(4,5-diOH) = O=C(C(CC(O)C(O)N[*:3])N[*:1])[*:2]; ξhTyr(βξ-OH,γξ-OH) = NC(C(=O)O)C(O)C(O)c1ccc(O)cc1; ξPro(3ξ-OH,4ξ-Me) = CC1CNC(C(=O)O)C1O; Hyp = O=C(O)[CH]1C[CH](O)CN1

biological target: p38/MK2 protein–protein interaction (VF-p38α / GST-MK2) (Homo sapiens, UniProt Q16539); experiment: primary screen, percent of control activity; higher = less effect of the substance; parameters: species or system HEK293T cell lysate transfected with VF-p38α and GST-MK2; unclear (methods say 'quintuplet replicates')
Procedure: The TR-FRET assay was conducted in a 1536-well plate (Corning, catalog no. 3724) with HEK293T cell lysate transfected with VF-p38α and GST-MK2. Cell-lysate concentration was optimized with a titration experiment. Anti-Flag-Tb and anti-GST-d2 antibodies (Revvity, catalog no. 61FGBTLB) were used to couple p38α and MK2, respectively. A multiple-drop Combi dispenser (Thermo Scientific) combined reaction mixtures in quintuplet replicates. The TR-FRET signals were measured using a BMG Labtech PHERAstar FSX plate reader and normalized to the percent of DMSO control.

Chain of p38/MK2 protein–protein interaction (VF-p38α / GST-MK2) (Q16539 2-360 limits assumed): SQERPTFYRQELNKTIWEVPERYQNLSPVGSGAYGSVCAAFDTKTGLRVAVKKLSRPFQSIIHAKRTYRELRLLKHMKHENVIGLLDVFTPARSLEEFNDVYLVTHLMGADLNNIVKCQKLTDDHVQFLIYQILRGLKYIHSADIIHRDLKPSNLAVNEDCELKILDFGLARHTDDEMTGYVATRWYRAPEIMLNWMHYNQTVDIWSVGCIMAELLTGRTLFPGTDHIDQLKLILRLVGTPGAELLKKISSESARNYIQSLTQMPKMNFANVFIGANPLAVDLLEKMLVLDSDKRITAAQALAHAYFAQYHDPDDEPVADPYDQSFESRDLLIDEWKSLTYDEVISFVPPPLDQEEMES

Structure (SMILES) | Pct of control [%]
O=C(COc1cccc2c(=O)[nH]ccc12)c1ccccc1 | 89.7
CCC1OC(=O)C(C)C(OC2CC(C)(OC)C(O)C(C)O2)C(C)C(OC2OC(C)CC(N(C)C)C2O)C(C)(O)CC(C)C(=NOCOCCOC)C(C)C(O)C1(C)O (centres unmarked) | 103
CCCCCC=CCC=CCCCCCCCC(=O)OC(COC(=O)CCCCCCCCCCCCCCC)COP(=O)([O-])OCC[N+](C)(C)C (centres unmarked) | 95.3
O=NN(CCCl)C(=O)NC1CCCCC1 | 82.9
CN(C)CCC(c1ccc(Cl)cc1)c1ccccn1.O=C(O)C=CC(=O)O (centres unmarked) | 93.2
CN(c1ncccc1CNc1nc(Nc2ccc3c(c2)CC(=O)N3)ncc1C(F)(F)F)S(C)(=O)=O.Cl | 76.7
CCOC(=O)c1ccc(N2NC(=O)C(=Cc3ccc([N+](=O)[O-])o3)C2=O)cc1 | 34.2
CCn1cc(C(=O)O)c(=O)c2ccc(C)nc21 | 103
CN(C)CCCN1c2ccccc2Sc2ccc(C(F)(F)F)cc21.Cl | 95.7
N#Cc1c(O)c2c(-c3ccc(-c4ccccc4O)cc3)csc2[nH]c1=O | 94.7
COc1ccc(COc2cc3oc(=O)c4cc(C(C)O)ccc4c3cc2OC)cc1 (centres unmarked) | 78.7
Cc1coc2c1C(=O)C(=O)c1c-2ccc2c1CCCC2(C)C | 79.4
O=C1c2c(O)ccc(O)c2C(=O)c2c(NCCNCCO)ccc(NCCNCCO)c21 | 45.7
Cc1cc(Nc2ncnc3ccc(-c4ccc(CNCCS(C)(=O)=O)o4)cc23)ccc1Oc1ccn2ncnc2c1 | 24.2
Cc1ccccc1-n1c(Cn2ncc3c(N)ncnc32)nc2cccc(C)c2c1=O | 93.1
CS(=O)(=O)CCNCc1ccc(-c2ccc3ncnc(Nc4ccc(OCc5cccc(F)c5)c(Cl)c4)c3c2)o1 | 88.1
O=C1C(Cl)=C(N2CCOCC2)C(=O)N1c1ccc(Cl)c(Cl)c1 | 35.9
Br.Cc1ccc(C(=O)Cn2c3c(sc2=N)CCCC3)cc1 | 96.8
CCC(NC(C)C)C(O)c1ccc(O)c(O)c1.CS(=O)(=O)O (centres unmarked) | 90
COc1cc(-c2ncn(C=CC(=O)OC(C)C)n2)cc(C(F)(F)F)c1 | 91.8
CN(C)CCc1ccc(O)cc1 | 89.6
Cn1cc(-c2ccc3ncc(Cc4ccc5ncccc5c4)n3n2)cn1 | 93.2
Cc1onc(-c2ccccc2)c1-c1ccc(S(N)(=O)=O)cc1 | 91.8
COc1cc2nc(N3CCN(C(=O)C4COc5ccccc5O4)CC3)nc(N)c2cc1OC.CS(=O)(=O)O (centres unmarked) | 41.5
CC(=O)OC1(C(C)=O)CCC2C3C=C(C)C4=CC(=O)CCC4(C)C3CCC21C (centres unmarked) | 106
CCOc1cc(N)c(Cl)cc1C(=O)NCC1CN(Cc2ccc(F)cc2)CCO1.O=C(O)CC(O)(CC(=O)O)C(=O)O (centres unmarked) | 96.8

Structure (SMILES) | Pct of control [%]
Cc1ccc(Sc2cncc3sc(C(N)=O)cc23)cc1 | 96.8
CC1OC(Oc2c(-c3cc(O)c(O)c(O)c3)oc3cc(O)cc(O)c3c2=O)C(O)C(O)C1O (centres unmarked) | 74
CN1CCCC1c1cccnc1.O=C(O)C(O)C(O)C(=O)O.O=C(O)C(O)C(O)C(=O)O (centres unmarked) | 91.9
O=C(c1ccccc1)c1ccc2n1CCC2C(=O)O (centres unmarked) | 97.5
O=c1c(O)c(-c2ccc(O)c(O)c2)oc2cc(O)cc(O)c12 | 68
CN(C)CC(c1ccc(O)cc1)C1(O)CCCCC1 (centres unmarked) | 98.6
CCOc1ccc(NC(C)=O)cc1 | 97.7
COc1cc2c(cc1-c1c(C)noc1C)ncc1[nH]c(=O)n(C(C)c3ccccn3)c12 (centres unmarked) | 53.6
Cc1ccc(Cl)c(Nc2ccccc2C(=O)[O-])c1Cl.[Na+] | 95.1
Cc1nc(NC(=O)N2CCCC2C(N)=O)sc1-c1ccnc(C(C)(C)C(F)(F)F)c1 (centres unmarked) | 108
NC(=O)Nc1cc(-c2cccc(F)c2)sc1C(=O)NC1CCCNC1 (centres unmarked) | 74.3
CC(=O)CCCCn1c(=O)c2c(ncn2C)n(C)c1=O | 88.5
CCOC(=O)[C@H](CCc1ccccc1)N[C@H]1CS[C@H](c2cccs2)CN(CC(=O)O)C1=O.Cl | 77.1
CCCCCCCCCCCC1=C(O)C(=O)C=C(O)C1=O | 42
CC(C)NC[C@H](O)COc1ccc(CCOCC2CC2)cc1.Cl [S4085] | 94.4
Cl.Cl.O=C1c2c(O)ccc(O)c2C(=O)c2c(NCCNCCO)ccc(NCCNCCO)c21 | 92
Cc1ccc(CNc2ncnc3ccc(-c4ccc(CO)o4)cc23)o1 | 69.2
COC1C=CC=C(C)C(=O)NC2=CC(=O)C(NCCN(C)C)=C(CC(C)CC(OC)C(O)C(C)C=C(C)C1OC(N)=O)C2=O.Cl (centres unmarked) | 96.9
Clc1ccc(CCC(Cn2ccnc2)Sc2c(Cl)cccc2Cl)cc1.O=[N+]([O-])O (centres unmarked) | 90.3
O=[N+]([O-])C=Cc1ccc2c(c1)OCO2 | 40.3
O=C(c1ccc(F)cc1)C1CCN(CCn2c(=O)[nH]c3ccccc3c2=O)CC1 | 84.3
c1ccc(Cn2c(-c3ccc(OCC(C4CCNCC4)n4c(-c5ccccc5)nc5ccccc54)cc3)nc3ccccc32)cc1 (centres unmarked) | 21.2
CN(C)CCCN1c2ccccc2Sc2ccc(Cl)cc21.Cl | 90.9
CO/N=C(\C(=O)N[C@@H]1C(=O)N2C(C(=O)O)=C(CSC(=O)c3ccco3)CS[C@H]12)c1csc(N)n1.Cl | 115
Cl.NC1CC1c1ccccc1 (centres unmarked) | 91.7
CCCC(NC(=O)C(C#N)=Cc1cccc(Br)n1)c1ccccc1 (centres unmarked) | 20.3

Structure (SMILES) | Pct of control [%]
CCOC(=O)c1ccc(C#Cc2ccc3c(c2)C(C)(C)CCS3)nc1 | 106
CNS(=O)(=O)Cc1ccc2[nH]cc(CCN(C)C)c2c1.O=C(O)CCC(=O)O | 102
Cc1ccc(C(=O)N(CCCN)C(c2nc3cc(Cl)ccc3c(=O)n2Cc2ccccc2)C(C)C)cc1 (centres unmarked) | 97.1
Nc1cccc(-c2cc3c(Oc4cccc(O)c4)ncnc3[nH]2)c1 | 90.3
Oc1c(Br)cc(Br)c2cccnc12 | 104
CNCc1ccc(C)c(NC(=O)c2ccc(Nc3nc(-c4ccccc4)c4ccccc4n3)cc2)c1 | 120
CNC(=O)c1cc(Oc2ccc(NC(=O)Nc3ccc(Cl)c(C(F)(F)F)c3)cc2)ccn1.Cc1ccc(S(=O)(=O)O)cc1 | 69.1
COC(=O)C1=C(C)NC(C)=C(C(=O)OC)C1c1ccccc1[N+](=O)[O-] | 87
Cc1c(CN2CCN(C(=O)C(C)O)CC2)sc2c(N3CCOCC3)nc(-c3cnc(N)nc3)nc12 (centres unmarked) | 96.8
O=C(C=Cc1ccc2ccccc2n1)c1ccncc1 | 39.1
CC(C)(C)c1cc(C(C)(C)C)c(NC(=O)c2c[nH]c3ccccc3c2=O)cc1O | 111
COc1cc2nc(N3CCN(C(=O)C4CCCO4)CC3)nc(N)c2cc1OC.Cl.O.O (centres unmarked) | 23.3
COc1c(C)c(C(=O)c2ccc(N)c(C(=O)[O-])c2)n2ccccc12.[Na+] | 94
CCCCCOc1ccc(-c2ccc(-c3ccc(C(=O)NC4CC(O)C(O)NC(=O)C5C(O)C(C)CN5C(=O)C(C(C)O)NC(=O)C(C(O)C(O)c5ccc(O)cc5)NC(=O)C5CC(O)CN5C(=O)C(C(C)O)NC4=O)cc3)cc2)cc1 (stereo not drawn) ({pTerphenylCO(4''-OnC5H11)}-[ξOrn(4,5-diOH)]T[Hyp][ξhTyr(βξ-OH,γξ-OH)]T[ξPro(3ξ-OH,4ξ-Me)]; lactam 1-C; configuration not given here) | 11.4
OCc1c[nH]c2ccccc12 | 76.2
CCNCC.O=C(O)Cc1ccccc1Nc1c(Cl)cccc1Cl | 95.1
COc1ccc(-c2nc3ccc(C4=NNC(=O)CC4C)cc3[nH]2)cc1 (centres unmarked) | 74.1
CN(C)c1ccc(-c2nc3ncc(Cl)c(N4CCN(CC(=O)Nc5nccs5)CC4)c3[nH]2)cc1 | 97.9
O=S(=O)(CC1CS1)c1ccc(Oc2ccccc2)cc1 (centres unmarked) | 95
CCOC(=O)n1ccn(C)c1=S | 98.2
O=C(CCCCCCC(=O)Nc1ccc([C@H]2O[C@@H](CSc3nc(-c4ccccc4)c(-c4ccccc4)o3)C[C@@H](c3ccc(CO)cc3)O2)cc1)NO | 20.4
COC(=O)Nc1nc2ccc(Sc3ccccc3)cc2[nH]1 | 96.8
O=c1cc(-c2cccc3c2Sc2ccccc2S3)oc(N2CCOCC2)c1 | 88.7
COc1cc2nccc(Oc3ccc(NC(=O)C4(C(=O)Nc5ccc(F)cc5)CC4)cc3)c2cc1OC | 70.5
Cc1ccc(Cl)cc1N(CC(=O)Nc1c(F)cccc1F)S(C)(=O)=O | 91.8
